Measurements published in PubChem BioAssay AID1159580 (chemical genetic matrix, 2015).
“And” between values parts separate entries of the source, which are not always exact repeats. Identical values can stand only once. In all, about 5,500 compounds went through this assay and about 2,000 (36%) were called active. About 18% were inconclusive and are not listed. Rule as the data show it: active = normalized growth mostly below about 0.91 (no sharp cut-off); inconclusive = no clear call, values can overlap the other calls; inactive = mostly above about 0.92. Some of the results follow.

Test: chemical genetic growth profiling, strain panel (AID 1159580);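 also: tested at 20 µM; growth read once vehicle control cultures reached saturation at 30 °C; 1 = growth at the plate median or of vehicle wells; lower values mean less growth of the strain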
Conditions: S. cerevisiae deletion strains, growth OD

Measured: normalized growth

CC(N)C(=O)OC(C)(C)Cc1ccc(Cl)cc1 (stereo unspecified)
inactive: locus YAL013W, strain DEP1, hits give low values 0.986 and 1.01 | locus YAL021C, strain ccr4, hits give low values 1.03 | locus YAL026C, strain drs2, hits give low values 1.03 | locus YAL030W, strain snc1, hits give low values 1.01 | locus YAL040C, strain CLN3, hits give low values 1 | locus YBL061C, strain skt5, hits give low values 1.02 | locus YBR009C, strain hhf1, hits give low values 1.06 | locus YBR021W, strain FUR4, hits give low values 0.943 | locus YBR023C, strain chs3, hits give low values 1.02 | locus YBR171W, strain sec66, hits give low values 1.02 | locus YBR229C, strain ROT2, hits give low values 0.957 | locus YBR231C, strain swc5, hits give low values 1.01 | locus YBR279W, strain paf1, hits give low values 1.01 | locus YCL011C, strain gbp2, hits give low values 1.01 | locus YCL016C, strain dcc1, hits give low values 1.01 | locus YCL029C, strain bik1, hits give low values 0.987 | locus YCL061C, strain MRC1 (second series), hits give low values 0.995 | locus YCL061C, strain MRC1, hits give low values 1.02 | locus YCL069W, strain vba3, hits give low values 1.01 | locus YCR088W, strain abp1, hits give low values 1.01 | locus YDL005C, strain med2, hits give low values 1.03 | locus YDL035C, strain GPR1, hits give low values 0.98 | locus YDL040C, strain nat1, hits give low values 1 | locus YDL074C, strain BRE1, hits give low values 0.988 | locus YDL101C, strain DUN1, hits give low values 0.983 | locus YDL134C, strain PPH21, hits give low values 0.984 | locus YDL185W, strain tfp1, hits give low values 0.996 | locus YDL192W, strain arf1, hits give low values 0.983 | locus YDR001C, strain nth1, hits give low values 1.02 | locus YDR069C, strain doa4, hits give low values 1.03 | locus YDR101C, strain arx1, hits give low values 0.983 | locus YDR137W, strain rgp1, hits give low values 1.05 | locus YDR150W, strain NUM1, hits give low values 0.96 | locus YDR159W, strain sac3, hits give low values 1.01 | locus YDR162C, strain NBP2, hits give low values 0.985 | locus YDR195W, strain ref2 0.97 | locus YDR297W, strain sur2, hits give low values 1.01 | locus YDR318W, strain mcm21, hits give low values 0.996 | locus YDR334W, strain swr1, hits give low values 1.02 | locus YDR335W, strain msn5, hits give low values 1.02 | locus YDR363W, strain ESC2, hits give low values 0.999 | locus YDR388W, hits give low values 0.989 | locus YDR392W, strain spt3, hits give low values 1.03 | locus YDR502C, strain sam2, hits give low values 0.991 | locus YEL003W, strain gim4, hits give low values 1.01 | locus YEL037C, strain rad23, hits give low values 1.01 | locus YEL061C, strain CIN8 (second series), hits give low values 1.02 | locus YEL061C, strain CIN8, hits give low values 0.977 | locus YER002W, strain NOP16, hits give low values 1.02 | locus YER015W, strain faa2, hits give low values 1.01 | locus YER016W, strain bim1, hits give low values 1.01 | locus YER110C, hits give low values 0.972 | locus YER111C, strain swi4, hits give low values 1.03 | locus YER155C, strain BEM2 (second series), hits give low values 0.996 | locus YER155C, strain BEM2, hits give low values 1 | locus YER167W, strain BCK2, hits give low values 1.01 | locus YFR010W, strain ubp6, hits give low values 1.03 | locus YGL078C, strain dbp3, hits give low values 0.983 | locus YGL086W, strain mad1, hits give low values 0.975 | locus YGL167C, strain pmr1, hits give low values 1.01 | locus YGL173C, strain kem1, hits give low values 1.04 | locus YGL227W, strain vid30, hits give low values 1.01 | locus YGL240W, strain doc1, hits give low values 1.02 | locus YGL248W, strain PDE1, hits give low values 0.984 | locus YGL253W, strain hxk2, hits give low values 1.01 | locus YGR078C, strain PAC10, hits give low values 0.982 | locus YGR135W, strain pre9, hits give low values 0.994 | locus YGR229C, strain SMI1, hits give low values 0.996 | locus YGR252W, strain gcn5, hits give low values 0.882 | locus YHR013C, strain ard1, hits give low values 1.04 | locus YHR027C, strain rpn1, hits give low values 1.01 | locus YHR030C, strain SLT2, hits give low values 0.982 and 1.03 | locus YHR079C, strain IRE1 (second series), hits give low values 0.994 | locus YHR079C, strain IRE1, hits give low values 1.03 | locus YHR094C, strain hxt1, hits give low values 0.995 | locus YHR129C, strain ARP1, hits give low values 0.997 | locus YHR142W, strain chs7, hits give low values 1.04 | locus YHR200W, strain rpn10, hits give low values 0.987 | locus YIL066C, strain RNR3, hits give low values 0.965 | locus YIL073C, strain SPO22, hits give low values 1.02 | locus YIL125W, strain kgd1, hits give low values 0.984 | locus YIR030C, strain dcg1, hits give low values 0.977 | locus YJL092W, strain hpr5, hits give low values 1.02 | locus YJL095W, strain BCK1 (second series), hits give low values 1 | locus YJL095W, strain BCK1, hits give low values 1.02 and 1.01 | locus YJL115W, strain asf1, hits give low values 1.02 | locus YJL129C, strain trk1, hits give low values 1.03 | locus YJL134W, strain LCB3, hits give low values 0.983 | locus YJL154C, strain vps35, hits give low values 1.01 | locus YJL164C, strain tpk1, hits give low values 1.03 | locus YJL166W, strain qcr8, hits give low values 1.04 | locus YJL168C, strain set2, hits give low values 0.989 | locus YJL187C, strain SWE1 (second series), hits give low values 0.978 | locus YJL187C, strain SWE1, hits give low values 1.01 | locus YJR043C, strain POL32, hits give low values 1.02 | locus YJR066W, strain TOR1, hits give low values 0.971
